# Measurements reported in PubChem BioAssay AID1159580 (chemical genetic matrix, 2015).
# Hit rate of the full screen: of about 5,500 compounds, about 2,000 (36%) were called active. Inconclusive results (about 18%) are left out. The list shows a part of the results. A number with no mark means an inactive call. Cut-off read from the data, not from the text of the source: active = normalized growth mostly below about 0.91 (no sharp cut-off); inconclusive = no clear call, values can overlap the other calls; inactive = mostly above about 0.92.
# Test: chemical genetic growth profiling, strain panel (AID 1159580);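 note: tested at 20 µM; growth read once vehicle control cultures reached saturation at 30 °C; 1 = growth at the plate median or of vehicle wells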
# Details: growth OD
# [1] = S. cerevisiae deletion strains, locus YAL013W, strain DEP1, stronger effect = lower value
# [2] = S. cerevisiae deletion strains, locus YBR229C, strain ROT2, stronger effect = lower value
# [3] = S. cerevisiae deletion strains, locus YCL061C, strain MRC1, stronger effect = lower value
# [4] = S. cerevisiae deletion strains, locus YDL101C, strain DUN1, stronger effect = lower value
# [5] = S. cerevisiae deletion strains, locus YDL134C, strain PPH21, stronger effect = lower value
# [6] = S. cerevisiae deletion strains, locus YDR150W, strain NUM1, stronger effect = lower value
# [7] = S. cerevisiae deletion strains, locus YEL061C, strain CIN8, stronger effect = lower value
# [8] = S. cerevisiae deletion strains, locus YGR078C, strain PAC10, stronger effect = lower value
# [9] = S. cerevisiae deletion strains, locus YHR030C, strain SLT2, stronger effect = lower value
# [10] = S. cerevisiae deletion strains, locus YHR087W, strain rtc3, stronger effect = lower value
# [11] = S. cerevisiae deletion strains, locus YJR043C, strain POL32, stronger effect = lower value
# [12] = S. cerevisiae deletion strains, locus YJR075W, strain HOC1, stronger effect = lower value
# [13] = S. cerevisiae deletion strains, locus YKL190W, strain CNB1, stronger effect = lower value
# [14] = S. cerevisiae deletion strains, locus YLR039C, strain RIC1, stronger effect = lower value
# [15] = S. cerevisiae deletion strains, locus YLR058C, strain SHM2 (second series), stronger effect = lower value
# [16] = S. cerevisiae deletion strains, locus YLR085C, strain ARP6, stronger effect = lower value
# [17] = S. cerevisiae deletion strains, locus YLR262C, strain YPT6, stronger effect = lower value
# [18] = S. cerevisiae deletion strains, locus YML094W, strain GIM5, stronger effect = lower value
# [19] = S. cerevisiae deletion strains, locus YMR219W, strain ESC1, stronger effect = lower value
# [20] = S. cerevisiae deletion strains, locus YMR263W, strain SAP30, stronger effect = lower value
# [21] = S. cerevisiae deletion strains, locus YMR307W, strain GAS1, stronger effect = lower value
# [22] = S. cerevisiae deletion strains, locus YNL153C, strain GIM3, stronger effect = lower value
# [23] = S. cerevisiae deletion strains, locus YNL298W, strain CLA4 (second series), stronger effect = lower value
# [24] = S. cerevisiae deletion strains, locus YNL322C, strain KRE1, stronger effect = lower value
# [25] = S. cerevisiae deletion strains, locus YNR030W, strain Alg12, stronger effect = lower value
# [26] = S. cerevisiae deletion strains, locus YPL055C, strain LGE1, stronger effect = lower value
# [27] = S. cerevisiae deletion strains, locus YPL241C, strain CIN2, stronger effect = lower value
# [28] = S. cerevisiae deletion strains, locus YPR135W, strain CTF4, stronger effect = lower value
# [29] = S. cerevisiae strains, strain wild type, stronger effect = lower value
smiles,measurement,setting,value
N#Cc1ccc(-c2csc(-c3ccc(Oc4ccc(C(F)(F)F)cn4)cc3)n2)cc1,normalized growth,[1],0.98
same,normalized growth,[2],1
same,normalized growth,[3],1.01
same,normalized growth,[4],1.03
same,normalized growth,[5],0.986
same,normalized growth,[6],1.01
same,normalized growth,[7],1.01
same,normalized growth,[8],0.996
same,normalized growth,[9],1.03
same,normalized growth,[10],0.984
same,normalized growth,"S. cerevisiae deletion strains, locus YJL187C, strain SWE1, stronger effect = lower value",1
same,normalized growth,[11],1.01
same,normalized growth,[12],1.03
same,normalized growth,[13],1.01
same,normalized growth,[14],0.974
same,normalized growth,[15],1
same,normalized growth,[16],1.14
same,normalized growth,[17],0.974
same,normalized growth,[18],0.99
same,normalized growth,[19],1
same,normalized growth,[20],1.03
same,normalized growth,[21],1.32
same,normalized growth,[22],1.02
same,normalized growth,[23],1
same,normalized growth,[24],0.994
same,normalized growth,[25],1
same,normalized growth,"S. cerevisiae deletion strains, locus YOL006C, strain TOP1, stronger effect = lower value",1.05
same,normalized growth,[26],0.998
same,normalized growth,[27],1.33 [resistant] (active)
same,normalized growth,[28],0.88
same,normalized growth,[29],0.99
Cc1ccc(-c2csc(-c3ccc(Oc4ccc(C(F)(F)F)cn4)cc3)n2)c(C)c1,normalized growth,[1],0.995
same,normalized growth,[2],1
same,normalized growth,[3],1.02
same,normalized growth,[4],1.03
same,normalized growth,[5],0.992
same,normalized growth,[6],1.01
same,normalized growth,[7],1
same,normalized growth,[8],1.01
same,normalized growth,"S. cerevisiae deletion strains, locus YGR229C, strain SMI1, stronger effect = lower value",0.996
same,normalized growth,[9],1.06
same,normalized growth,[10],0.995
same,normalized growth,[11],1.01
same,normalized growth,[12],1.03
same,normalized growth,[13],0.993
same,normalized growth,[14],1.03
same,normalized growth,[15],1
same,normalized growth,[16],1.17
same,normalized growth,[17],0.996
same,normalized growth,[18],1
same,normalized growth,[19],0.998
same,normalized growth,[20],1.03
same,normalized growth,[21],1.24
same,normalized growth,[22],1.02
same,normalized growth,[23],1
same,normalized growth,[24],1
same,normalized growth,[25],1
same,normalized growth,[26],1.01
same,normalized growth,[27],1.03
same,normalized growth,[28],0.966
same,normalized growth,[29],0.988
